Test results as given in PubChem BioAssay (EPA / NIEHS).
Records with an inconclusive call do not appear. The source made the active and inactive calls. The calls were made as follows, unless noted: active = hit-call score of the fitted dose curve at least 0.9, where 1 is the maximum; inactive = score below 0.9.

Key:
[1] = target: Paired box protein Pax-6 (Homo sapiens) (UniProt P26367); experiment: ATG_Pax6_CIS: Attagene CIS-FACTORIAL HepG2 Assay for human Paired Box 6 (PAX6) (AID 2282956); details: HepG2 CIS-FACTORIAL PAX6 reporter transcription, RNA readout; actives raise or lower the signal
Chain of Paired box protein Pax-6 (Homo sapiens) (P26367 whole entry, looked up): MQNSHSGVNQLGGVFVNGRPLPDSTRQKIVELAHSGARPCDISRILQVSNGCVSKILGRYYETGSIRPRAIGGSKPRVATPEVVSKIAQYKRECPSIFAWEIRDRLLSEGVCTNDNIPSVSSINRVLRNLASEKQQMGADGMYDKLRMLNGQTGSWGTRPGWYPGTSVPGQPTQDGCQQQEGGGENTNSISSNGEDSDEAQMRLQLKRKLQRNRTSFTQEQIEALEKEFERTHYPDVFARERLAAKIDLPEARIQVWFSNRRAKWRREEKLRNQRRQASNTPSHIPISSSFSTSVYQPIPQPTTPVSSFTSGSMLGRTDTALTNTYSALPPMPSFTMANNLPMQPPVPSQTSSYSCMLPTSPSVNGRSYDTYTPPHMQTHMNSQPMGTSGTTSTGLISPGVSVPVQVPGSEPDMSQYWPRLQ
Summary of the method: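 Multiplexed cis-reporter HepG2 system; 24 h treatment; reporter mRNA read by RT-PCR/CE fluorescence; bidirectional fit vs DMSO.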

[2] = ATG_PXRE_CIS: Attagene CIS-FACTORIAL HepG2 Assay for human Pregnane X Receptor Element (PXRE) (AID 2282957); details: HepG2 Attagene CIS-FACTORIAL PXRE reporter, mRNA; actives raise or lower the signal
Summary of the method: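 Transfect HepG2 with MRTUs (cis promoter elements); dose chemical, incubate 24 h; isolate RNA, RT with oligo(dT), PCR, 6-FAM label, HpaI cut, CE. Gain/loss fit vs DMSO.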

[3] = ATG_PPRE_CIS: Attagene CIS-FACTORIAL HepG2 Assay for human Peroxisome Proliferator-activated Response Element (PPRE) (AID 2282958); details: HepG2 PPRE cis-element reporter, Attagene transcription factor profiling; actives raise or lower the signal
Summary of the method: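 HepG2 cells transiently transfected with multiplexed cis-element reporter units measure endogenous transcription factor activity. After 24 h compound exposure, reporter mRNA is quantified by RT-PCR, 6-FAM labeling, HpaI digestion and capillary electrophoresis; bidirectional fits are made against DMSO baseline.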

[4] = ATG_Sox_CIS: Attagene CIS-FACTORIAL HepG2 Assay for human SRY-box transcription factor (SOX) (AID 2282960); details: HepG2 Attagene cis-factorial SOX reporter, mRNA; actives raise or lower the signal
Summary of the method: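 HepG2 cells transiently transfected with cis-element-driven multiple reporter transcription units, dosed 24 h; reporter mRNA measured by RT-PCR, FAM labelling, HpaI digestion and capillary electrophoresis. Bidirectional fit versus DMSO baseline.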

[5] = ATG_SREBP_CIS: Attagene CIS-FACTORIAL HepG2 Assay for human Sterol Regulatory Element Binding (SREBP) (AID 2282962); details: HepG2 Attagene cis-factorial SREBP reporter, mRNA; actives raise or lower the signal
Summary of the method: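 mRNA induction of transfected cis-promoter reporters in HepG2 cells, 24 h post-dose. Detection: RT-PCR with 6-FAM-labelled products, HpaI digest, capillary electrophoresis. DMSO served as negative control and baseline.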

[6] = target: Signal transducer and activator of transcription 3 (Homo sapiens) (UniProt P40763); experiment: ATG_STAT3_CIS: Attagene CIS-FACTORIAL HepG2 Assay for human Signal Transducer and Activator of Transcription 3 (STAT3) (AID 2282963); details: HepG2, Attagene cis-factorial STAT3 reporter transcription; actives raise or lower the signal
Chain of Signal transducer and activator of transcription 3 (Homo sapiens) (P40763 whole entry, looked up): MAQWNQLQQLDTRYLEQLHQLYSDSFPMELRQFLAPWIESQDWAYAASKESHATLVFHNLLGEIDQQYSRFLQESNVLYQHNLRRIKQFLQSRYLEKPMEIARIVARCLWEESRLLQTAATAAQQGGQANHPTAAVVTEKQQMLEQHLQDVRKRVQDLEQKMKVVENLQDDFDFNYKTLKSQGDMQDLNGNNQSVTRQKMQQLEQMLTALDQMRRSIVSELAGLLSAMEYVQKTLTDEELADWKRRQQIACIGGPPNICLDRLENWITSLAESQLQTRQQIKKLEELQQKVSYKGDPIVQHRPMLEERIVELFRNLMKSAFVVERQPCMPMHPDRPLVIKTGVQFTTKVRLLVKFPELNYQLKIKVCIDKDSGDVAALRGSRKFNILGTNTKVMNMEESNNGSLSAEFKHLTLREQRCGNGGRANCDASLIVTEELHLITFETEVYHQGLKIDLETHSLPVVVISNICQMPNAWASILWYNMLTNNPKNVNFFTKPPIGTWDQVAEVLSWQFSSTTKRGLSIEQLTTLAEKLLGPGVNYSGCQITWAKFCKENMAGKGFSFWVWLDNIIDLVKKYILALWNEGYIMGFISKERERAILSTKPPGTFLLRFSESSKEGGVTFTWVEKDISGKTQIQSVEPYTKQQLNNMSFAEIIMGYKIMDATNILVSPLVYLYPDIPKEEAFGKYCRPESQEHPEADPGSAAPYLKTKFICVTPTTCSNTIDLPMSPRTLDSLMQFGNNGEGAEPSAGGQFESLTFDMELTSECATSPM
Summary of the method: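 Values derive from bidirectional fits relative to DMSO of reporter mRNA levels, measured by RT-PCR with capillary electrophoresis, in HepG2 cells carrying transiently transfected cis-regulated reporter units and exposed 24 h.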

[7] = ATG_TA_CIS: Attagene CIS-FACTORIAL HepG2 Assay for human TA Basal Promoter (AID 2282964); details: HepG2 Attagene CIS-factorial TA basal promoter reporter; actives raise or lower the signal
Summary of the method: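 Background-control readout: TA basal promoter reporter mRNA, fitted in both directions relative to DMSO. Measured by RT-PCR and capillary electrophoresis 24 hours after treating HepG2 human liver cells transiently carrying multiplexed cis-regulated reporter constructs.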

[8] = ATG_TCF_b_cat_CIS: Attagene CIS-FACTORIAL HepG2 Assay for human T-Cell-Factor with beta-catenin (TCF/b-cat) (AID 2282965); details: HepG2 TCF/beta-catenin cis-reporter transcription, actives raise or lower the signal
Summary of the method: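 HepG2, transient MRTU transfection, cis-element-driven reporters (endogenous TFs). 24 h compound exposure. Readout: reporter mRNA by RT-PCR + 6-FAM primer extension, HpaI digest, capillary electrophoresis. Gain/loss fit vs DMSO baseline.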

[9] = ATG_TAL_CIS: Attagene CIS-FACTORIAL HepG2 Assay for human TAL Basal Promoter (AID 2282966); details: HepG2 Attagene cis-factorial TAL promoter reporter; actives raise or lower the signal;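 also: background control endpoint measuring basal TAL promoter reporter mRNA not a specific factor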
Summary of the method: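 Fluorescence of labelled reporter cDNA fragments, resolved by capillary electrophoresis, gave the readout. Human HepG2 liver cells carried transiently transfected cis-element reporter units and were treated for 24 hours; activity was fitted bidirectionally against DMSO.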

[10] = ATG_TGFb_CIS: Attagene CIS-FACTORIAL HepG2 Assay for human Transforming Growth Factor (TGF) (AID 2282967); details: HepG2 Attagene CIS TGFb reporter, mRNA transcription; actives raise or lower the signal
Summary of the method: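 Endogenous TGFB1-linked transcription factor activity read as reporter mRNA via RT-PCR and capillary electrophoresis, 24 h after dosing transiently transfected HepG2 cells. Gain or loss of signal fitted relative to DMSO.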

[11] = target: Nuclear receptor subfamily 1 group I member 3 (Homo sapiens) (UniProt Q14994); experiment: ATG_CAR_TRANS: Attagene TRANS-FACTORIAL HepG2 Assay for human Constitutive Androstane Receptor (CAR) (AID 2282969; active = hit-call score of the fitted dose curve at least 0.9, where 1 is the maximum;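 also: activators raise reporter mRNA above DMSO so AC50 marks induction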); details: HepG2 Attagene TRANS-FACTORIAL CAR reporter
Chain of Nuclear receptor subfamily 1 group I member 3 (Homo sapiens) (Q14994 whole entry, looked up, the tested form may be a part): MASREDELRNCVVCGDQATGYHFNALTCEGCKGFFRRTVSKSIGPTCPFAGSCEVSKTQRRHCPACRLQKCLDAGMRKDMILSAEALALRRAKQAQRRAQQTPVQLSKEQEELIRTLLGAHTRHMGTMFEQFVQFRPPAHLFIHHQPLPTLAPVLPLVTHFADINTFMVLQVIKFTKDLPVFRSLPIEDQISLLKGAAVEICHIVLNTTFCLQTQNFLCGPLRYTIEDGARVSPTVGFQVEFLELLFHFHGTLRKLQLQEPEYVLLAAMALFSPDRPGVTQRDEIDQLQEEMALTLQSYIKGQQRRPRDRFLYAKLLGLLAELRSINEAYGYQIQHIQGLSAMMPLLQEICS
Summary of the method: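 HepG2 cells transiently transfected with GAL4-UAS reporter units; TRANS format reads activity of exogenous chimeric NR-Gal4 protein. After 24 h dosing, reporter mRNA quantified by RT-PCR, 6-FAM labelling and capillary electrophoresis; gain of signal fitted against DMSO.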

[12] = target: Estrogen receptor (Homo sapiens) (UniProt P03372); experiment: ATG_ERa_TRANS: Attagene TRANS-FACTORIAL HepG2 Assay for human Estrogen Receptor alpha (ERa) (AID 2282970; active = hit-call score of the fitted dose curve at least 0.9, where 1 is the maximum); details: HepG2 Attagene TRANS ERa GAL4 reporter, mRNA
Chain of Estrogen receptor (Homo sapiens) (P03372 whole entry, looked up, the tested form may be a part): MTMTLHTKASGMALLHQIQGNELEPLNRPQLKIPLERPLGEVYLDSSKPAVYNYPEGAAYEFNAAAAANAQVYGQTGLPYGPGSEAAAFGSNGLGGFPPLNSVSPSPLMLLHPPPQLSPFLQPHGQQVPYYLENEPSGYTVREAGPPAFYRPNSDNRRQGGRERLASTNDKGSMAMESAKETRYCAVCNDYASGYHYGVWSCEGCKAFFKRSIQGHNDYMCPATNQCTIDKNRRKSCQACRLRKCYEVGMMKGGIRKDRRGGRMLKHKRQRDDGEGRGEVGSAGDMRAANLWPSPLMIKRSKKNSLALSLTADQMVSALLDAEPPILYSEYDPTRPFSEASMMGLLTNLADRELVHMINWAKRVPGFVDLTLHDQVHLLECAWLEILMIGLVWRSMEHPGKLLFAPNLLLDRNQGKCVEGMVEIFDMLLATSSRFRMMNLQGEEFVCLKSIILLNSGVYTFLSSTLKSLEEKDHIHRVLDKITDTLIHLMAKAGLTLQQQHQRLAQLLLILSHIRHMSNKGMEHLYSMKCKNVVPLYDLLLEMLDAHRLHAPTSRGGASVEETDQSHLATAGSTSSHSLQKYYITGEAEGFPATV
Summary of the method: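 Human liver HepG2, transient transfection of multiple GAL4-UAS reporter units; TRANS format (exogenous NR-Gal4 chimera). 24 h dosing. Readout: reporter mRNA, RT-PCR, 6-FAM primer extension, HpaI digest, capillary electrophoresis. Positive direction vs DMSO.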

[13] = target: X-box-binding protein 1 (Homo sapiens) (UniProt P17861); experiment: ATG_Xbp1_CIS: Attagene CIS-FACTORIAL HepG2 Assay for human X-box Binding Protein 1 (XBP1) (AID 2282972); details: HepG2 XBP1 cis-element reporter, Attagene multiplex; actives raise or lower the signal
Chain of X-box-binding protein 1 (Homo sapiens) (P17861 whole entry, looked up, the tested form may be a part): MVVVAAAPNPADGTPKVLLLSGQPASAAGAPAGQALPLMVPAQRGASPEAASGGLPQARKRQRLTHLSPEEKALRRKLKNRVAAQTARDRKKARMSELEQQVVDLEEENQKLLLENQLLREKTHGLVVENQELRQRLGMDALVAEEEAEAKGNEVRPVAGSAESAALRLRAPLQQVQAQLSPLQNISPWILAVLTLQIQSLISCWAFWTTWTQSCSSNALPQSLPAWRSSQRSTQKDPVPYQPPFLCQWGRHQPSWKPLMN
Summary of the method: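 Fluorescence-labelled cDNA fragments from reporter transcripts, separated by capillary electrophoresis, give the signal. Source: HepG2 cells transfected with promoter-driven reporter units, harvested 24 h post-dose. DMSO served as reference for bidirectional curve fitting.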

[14] = ATG_GAL4_TRANS: Attagene TRANS-FACTORIAL HepG2 Assay for GAL4 (Internal Marker) (AID 2282976; active = hit-call score of the fitted dose curve at least 0.9, where 1 is the maximum); details: HepG2 Attagene TRANS GAL4 internal marker reporter
Summary of the method: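 First, HepG2 cells were transfected with reporter units under GAL4-UAS control. Next, they were treated with chemical for 24 h. Finally, RNA was reverse-transcribed, PCR-amplified, FAM-labelled and resolved by capillary electrophoresis, with induction scored against DMSO.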

[15] = ATG_VDRE_CIS: Attagene CIS-FACTORIAL HepG2 Assay for human Vitamin D Receptor Element (VDRE) (AID 2282968); details: HepG2 VDRE cis-reporter transcription, actives raise or lower the signal
Summary of the method: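 Cell-based multiplexed reporter format in human liver HepG2 cells, 24 h post-dose. Fluorescence from capillary electrophoresis of reporter cDNA gives the signal, with DMSO as negative control and baseline.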

[16] = ATG_RORE_CIS: Attagene CIS-FACTORIAL HepG2 Assay for human RAR-related Orphan Receptor Element (RORE) (AID 2282959); details: HepG2 Attagene cis-factorial RORE reporter, mRNA; actives raise or lower the signal
Summary of the method: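 HepG2 cells transiently transfected with multiple cis-element reporter transcription units, exposed to chemical for 24 h. Reporter mRNA quantified by RT-PCR, 6-FAM primer-extension labeling, HpaI digestion and capillary electrophoresis; bidirectional fit versus DMSO baseline.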

[17] = target: Steroid hormone receptor ERR1 (Homo sapiens) (UniProt P11474); experiment: ATG_ERRa_TRANS: Attagene TRANS-FACTORIAL HepG2 Assay for human Estrogen-Related Receptor alpha (ERRa) (AID 2282971; active = hit-call score of the fitted dose curve at least 0.9, where 1 is the maximum); details: HepG2 Attagene TRANS reporter, ERRa transactivation
Chain of Steroid hormone receptor ERR1 (Homo sapiens) (P11474 whole entry, looked up, the tested form may be a part): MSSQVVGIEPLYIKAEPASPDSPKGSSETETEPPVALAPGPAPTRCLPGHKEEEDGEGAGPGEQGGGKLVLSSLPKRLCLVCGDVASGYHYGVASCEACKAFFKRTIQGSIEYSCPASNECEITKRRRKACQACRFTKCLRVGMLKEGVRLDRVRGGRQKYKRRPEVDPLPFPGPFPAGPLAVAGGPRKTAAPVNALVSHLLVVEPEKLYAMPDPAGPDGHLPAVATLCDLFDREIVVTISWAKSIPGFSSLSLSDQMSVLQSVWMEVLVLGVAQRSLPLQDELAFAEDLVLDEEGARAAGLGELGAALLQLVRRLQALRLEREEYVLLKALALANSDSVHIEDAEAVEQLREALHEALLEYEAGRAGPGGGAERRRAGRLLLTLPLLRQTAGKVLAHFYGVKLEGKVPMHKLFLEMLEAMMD
Summary of the method: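 Reporter transcript induction was quantified by RT-PCR and capillary electrophoresis of FAM-labelled, HpaI-cut products after 24 h treatment of HepG2 cells carrying transiently transfected GAL4-UAS reporter units and an exogenous ERRa-Gal4 fusion; activity scored as increase over DMSO.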

[18] = target: Androgen receptor (Homo sapiens) (UniProt P10275); experiment: ATG_AR_TRANS: Attagene TRANS-FACTORIAL HepG2 Assay for human Androgen Receptor (AR) (AID 2282973; active = hit-call score of the fitted dose curve at least 0.9, where 1 is the maximum); details: HepG2 Attagene TRANS-FACTORIAL AR reporter transcription
Chain of Androgen receptor (Homo sapiens) (P10275 whole entry, looked up, the tested form may be a part): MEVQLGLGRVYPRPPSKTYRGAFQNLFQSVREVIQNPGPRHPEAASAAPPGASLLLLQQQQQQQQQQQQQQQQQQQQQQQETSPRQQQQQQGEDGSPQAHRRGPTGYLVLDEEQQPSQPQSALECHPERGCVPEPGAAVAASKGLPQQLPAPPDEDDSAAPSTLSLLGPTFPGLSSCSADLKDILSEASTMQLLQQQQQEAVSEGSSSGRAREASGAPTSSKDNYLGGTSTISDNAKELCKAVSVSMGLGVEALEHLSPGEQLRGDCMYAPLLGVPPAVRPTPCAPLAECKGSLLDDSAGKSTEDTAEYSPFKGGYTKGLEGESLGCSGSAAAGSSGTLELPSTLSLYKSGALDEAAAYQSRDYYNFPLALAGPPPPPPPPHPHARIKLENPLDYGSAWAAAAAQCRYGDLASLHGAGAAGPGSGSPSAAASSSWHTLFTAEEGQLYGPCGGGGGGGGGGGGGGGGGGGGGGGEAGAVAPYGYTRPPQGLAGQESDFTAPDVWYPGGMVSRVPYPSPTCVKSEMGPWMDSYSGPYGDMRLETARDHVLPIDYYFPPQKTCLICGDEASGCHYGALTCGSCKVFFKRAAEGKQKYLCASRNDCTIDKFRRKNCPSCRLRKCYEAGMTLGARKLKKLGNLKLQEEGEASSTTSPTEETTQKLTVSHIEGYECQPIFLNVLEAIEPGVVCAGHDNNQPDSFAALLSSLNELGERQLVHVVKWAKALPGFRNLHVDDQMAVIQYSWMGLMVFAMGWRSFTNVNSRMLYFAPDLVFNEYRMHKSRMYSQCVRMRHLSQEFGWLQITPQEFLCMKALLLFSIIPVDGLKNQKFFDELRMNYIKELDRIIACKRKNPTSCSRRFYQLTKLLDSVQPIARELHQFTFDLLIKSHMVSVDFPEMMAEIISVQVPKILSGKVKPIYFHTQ
Summary of the method: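 Steps: transfect HepG2 with multiple GAL4-UAS reporter transcription units (TRANS format, exogenous NR-Gal4 protein); dose 24 h; isolate RNA, reverse-transcribe, PCR-amplify, FAM-label, HpaI-digest; resolve by capillary electrophoresis. Positive direction vs DMSO.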

## N#CC(Br)Br
[1]
  outcome: inactive
[2]
  outcome: inactive
[3]
  outcome: inactive
[4]
  outcome: inactive
[5]
  outcome: inactive
[6]
  outcome: inactive
[7]
  outcome: inactive
[8]
  outcome: inactive
[9]
  outcome: inactive
[10]
  outcome: inactive
[11]
  outcome: inactive
[12]
  outcome: inactive
[13]
  outcome: inactive
[14]
  outcome: inactive

## C=CCc1ccc2c(c1)OCO2
[1]
  outcome: inactive
[2]
  outcome: inactive
[4]
  outcome: inactive
[5]
  outcome: inactive
[6]
  outcome: inactive
[7]
  outcome: inactive
[8]
  outcome: inactive
[9]
  outcome: inactive
[10]
  outcome: inactive
[15]
  outcome: inactive
[13]
  outcome: inactive

## CC(C)(C)OOC(C)(C)CCC(C)(C)OOC(C)(C)C
[1]
  outcome: inactive
[2]
  AC50: 8.34 µM (active)
[16]
  outcome: inactive
[4]
  outcome: inactive
[5]
  AC50: 38 µM (active)
[6]
  outcome: inactive
[7]
  outcome: inactive
[8]
  outcome: inactive
[9]
  outcome: inactive
[10]
  outcome: inactive
[15]
  outcome: inactive
[11]
  outcome: inactive
[17]
  outcome: inactive

## O=C1CCCO1
[1]
  outcome: inactive
[3]
  outcome: inactive
[16]
  outcome: inactive
[4]
  outcome: inactive
[5]
  outcome: inactive
[6]
  outcome: inactive
[7]
  outcome: inactive
[8]
  outcome: inactive
[9]
  outcome: inactive
[10]
  outcome: inactive
[15]
  outcome: inactive
[11]
  outcome: inactive
[18]
  outcome: inactive
[14]
  outcome: inactive

## Brc1ccc(Oc2ccccc2)cc1
[1]
  outcome: inactive
[3]
  outcome: inactive
[16]
  outcome: inactive
[4]
  outcome: inactive
[5]
  AC50: 149 µM (active)
[6]
  outcome: inactive
[7]
  outcome: inactive
[8]
  outcome: inactive
[9]
  outcome: inactive
[10]
  outcome: inactive
[15]
  outcome: inactive
[12]
  outcome: inactive
